Measured values from PubChem BioAssay (EPA / NIEHS).
Calls of active or inactive are those of the source. The calls were made as follows: active = hit-call score of the fitted dose curve at least 0.9, where 1 is the maximum; inactive = score below 0.9.

Experiments:
Conditions in all cases: mRNA level, 48 h; actives raise or lower the signal
[1] = read-out: Bcl-2 (BAX) gene, BAX (gene 581); assay: LTEA_HepaRG_BAX: Life Technologies and Expression Analysis (LTEA) Assay for Bcl-2 (BAX) gene using HepaRG (AID 2283470)
Summary of the method: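 Cells were thawed, plated for 48 h, moved to serum-free induction medium and dosed for 48 h (highest concentration 100 uM, half-log steps, 0.5% DMSO). Total RNA was then analysed for BAX expression by qRT-PCR.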

[2] = read-out: adenosine kinase (ADK) gene, ADK (gene 132); assay: LTEA_HepaRG_ADK: Life Technologies and Expression Analysis (LTEA) Assay for adenosine kinase (ADK) gene using HepaRG (AID 2283471)
Summary of the method: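 Following 48 h exposure of HepaRG cells in 0.5% DMSO (top concentration 100 uM, duplicate wells), ADK mRNA induction or suppression was measured by qRT-PCR, normalised to ACTB/GAPDH/POLR2A, and fitted bidirectionally relative to vehicle.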

[3] = read-out: Alpha-fetoprotein (AFP) gene, AFP (gene 174); assay: LTEA_HepaRG_AFP: Life Technologies and Expression Analysis (LTEA) Assay for Alpha-fetoprotein (AFP) gene using HepaRG (AID 2283472)
Summary of the method: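 Chemicals were tested on differentiated HepaRG cells for 48 hours at eight concentrations up to 100 uM, with 0.5% DMSO as vehicle. AFP expression was then quantified by qRT-PCR and analyzed for gain or loss relative to DMSO.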

BCL2L11 (gene 10018) = assay: LTEA_HepaRG_BCL2L11: Life Technologies and Expression Analysis (LTEA) Assay for Bcl-2 (BCL2L11) gene using HepaRG (AID 2283473)
Summary of the method: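 Differentiated human HepaRG cells in serum-free induction medium were exposed in duplicate for 48 h to eight concentrations (top 100 uM, half-log steps, 0.5% DMSO). BCL2L11 mRNA was quantified by TaqMan qRT-PCR, normalized to ACTB/GAPDH/POLR2A, bidirectional fit versus DMSO.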

[4] = read-out: Apolipoprotein A-V (APOA5) gene, APOA5 (gene 116519); assay: LTEA_HepaRG_APOA5: Life Technologies and Expression Analysis (LTEA) Assay for Apolipoprotein A-V (APOA5) gene using HepaRG (AID 2283474)
Summary of the method: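 Differentiated human HepaRG cells were exposed in duplicate for 48 h to eight half-log concentrations from 100 uM in 0.5% DMSO. APOA5 mRNA was quantified by TaqMan qRT-PCR, normalized to ACTB, GAPDH and POLR2A, and fitted bidirectionally against DMSO.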

[5] = read-out: Bcl-2 (BID) gene, BID (gene 637); assay: LTEA_HepaRG_BID: Life Technologies and Expression Analysis (LTEA) Assay for Bcl-2 (BID) gene using HepaRG (AID 2283476)
Summary of the method: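 Cells are plated, cultured 48 h, switched to serum-free induction medium, then dosed 48 h (100 uM top, half-log steps, 0.5% DMSO). RNA is isolated and BID expression read by qRT-PCR.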

Caspase-3 (Homo sapiens) = Caspase-3 (Homo sapiens) (UniProt P42574); assay: LTEA_HepaRG_CASP3: Life Technologies and Expression Analysis (LTEA) Assay for cysteine-aspartic acid protease (CASP3) using HepaRG (AID 2283477)
Sequence of Caspase-3 (Homo sapiens) (P42574 whole entry, looked up): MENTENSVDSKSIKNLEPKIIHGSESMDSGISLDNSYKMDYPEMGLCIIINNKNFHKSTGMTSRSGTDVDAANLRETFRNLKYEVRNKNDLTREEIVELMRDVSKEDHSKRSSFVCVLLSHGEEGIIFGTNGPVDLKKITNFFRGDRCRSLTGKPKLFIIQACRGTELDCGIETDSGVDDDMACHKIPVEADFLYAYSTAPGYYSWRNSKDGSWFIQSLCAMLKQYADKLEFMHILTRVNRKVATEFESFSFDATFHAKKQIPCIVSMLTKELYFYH
Summary of the method: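 Differentiated human HepaRG cells in serum-free induction medium were exposed 48 h to 8-point half-log concentrations from 100 uM (0.5% DMSO vehicle). CASP3 mRNA was measured by qRT-PCR, normalised to ACTB, GAPDH and POLR2A, with bidirectional fitting against DMSO.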

[6] = read-out: Cytochrome P450 (CYP24A1), CYP24A1 (gene 1591); assay: LTEA_HepaRG_CYP24A1: Life Technologies and Expression Analysis (LTEA) Assay for Cytochrome P450 (CYP24A1) using HepaRG (AID 2283478)
Summary of the method: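 Differentiated HepaRG cells, pre-cultured 48 h, were exposed in duplicate for 48 h in serum-free induction medium to 8 half-log concentrations (top 100 uM, 0.5% DMSO). CYP24A1 mRNA was quantified by TaqMan qRT-PCR, normalized to ACTB/GAPDH/POLR2A, fitted bidirectionally versus DMSO.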

[7] = read-out: Cytochrome P450 (CYP1A2), CYP1A2 (gene 1544); assay: LTEA_HepaRG_CYP1A2: Life Technologies and Expression Analysis (LTEA) Assay for Cytochrome P450 (CYP1A2) using HepaRG (AID 2283479)
Summary of the method: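 Differentiated human HepaRG cells in serum-free induction medium were exposed in duplicate for 48 h to 8-point half-log concentrations up to 100 uM in 0.5% DMSO. CYP1A2 mRNA measured by qRT-PCR, normalized to ACTB, GAPDH, POLR2A; bidirectional fit vs DMSO.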

[8] = read-out: cysteine-aspartic acid protease (CASP8), CASP8 (gene 841); assay: LTEA_HepaRG_CASP8: Life Technologies and Expression Analysis (LTEA) Assay for cysteine-aspartic acid protease (CASP8) using HepaRG (AID 2283480)
Summary of the method: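 Concentration-response in duplicate up to 100 uM (half-log steps, 0.5% DMSO) on differentiated HepaRG cultures for 48 h. Expression change of CASP8 mRNA is determined by TaqMan qRT-PCR with housekeeping-gene normalization.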

[9] = read-out: Cytochrome P450 (CYP2B6), CYP2B6 (gene 1555); assay: LTEA_HepaRG_CYP2B6: Life Technologies and Expression Analysis (LTEA) Assay for Cytochrome P450 (CYP2B6) using HepaRG (AID 2283481)
Summary of the method: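 Differentiated HepaRG cells, serum-free induction medium, exposed 48 h in duplicate to 8-point half-log concentrations from 100 uM in 0.5% DMSO. CYP2B6 mRNA by qRT-PCR, normalized to ACTB, GAPDH, POLR2A; bidirectional fit versus DMSO.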

[10] = read-out: Cytochrome P450 2C19 (Homo sapiens) (UniProt P33261); assay: LTEA_HepaRG_CYP2C19: Life Technologies and Expression Analysis (LTEA) Assay for CYP2C19 using HepaRG (AID 2283482)
Summary of the method: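 Differentiated human HepaRG cells were exposed for 48 h in serum-free induction medium to 8 concentrations (top 100 uM, half-log steps, 0.5% DMSO). CYP2C19 mRNA was measured by qRT-PCR, normalized to ACTB/GAPDH/POLR2A, and fitted bidirectionally against DMSO.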

CYP2C9 (gene 1559) = assay: LTEA_HepaRG_CYP2C9: Life Technologies and Expression Analysis (LTEA) Assay for CYP2C9 using HepaRG (AID 2283484)
Summary of the method: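 Eight-point concentration-response (highest 100 uM, half-log dilutions) in HepaRG cells for 48 h; CYP2C9 expression by qRT-PCR normalized to ACTB, GAPDH, POLR2A. Bidirectional fit, DMSO baseline.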

CYP2E1 (gene 1571) = assay: LTEA_HepaRG_CYP2E1: Life Technologies and Expression Analysis (LTEA) Assay for CYP2E1 using HepaRG (AID 2283485)
Summary of the method: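 Readout is qRT-PCR of CYP2E1 mRNA, normalized to three housekeeping genes and fitted bidirectionally against 0.5% DMSO. HepaRG cells were dosed 48 h at eight concentrations, highest 100 uM with half-log dilutions.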

CYP4A11 (gene 1579) = assay: LTEA_HepaRG_CYP4A11: Life Technologies and Expression Analysis (LTEA) Assay for CYP4A11 using HepaRG (AID 2283486)
Summary of the method: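 Differentiated HepaRG cells, serum-free induction medium, exposed 48 h in duplicate to 8-point half-log series from 100 uM in 0.5% DMSO. CYP4A11 mRNA measured by qRT-PCR, normalized to ACTB, GAPDH, POLR2A; bidirectional fit versus DMSO.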

[11] = read-out: Cytochrome P450 3A4 (Homo sapiens) (UniProt P08684); assay: LTEA_HepaRG_CYP3A4: Life Technologies and Expression Analysis (LTEA) Assay for CYP3A4 using HepaRG (AID 2283487)
Summary of the method: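 In a human hepatic line (HepaRG), duplicate wells were treated 48 h with up to 100 uM chemical in half-log dilutions. Endpoint: CYP3A4 mRNA induction or loss relative to 0.5% DMSO vehicle, by qRT-PCR.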

[12] = read-out: DNA damage-inducible transcript 3 (DDIT3), DDIT3 (gene 1649); assay: LTEA_HepaRG_DDIT3: Life Technologies and Expression Analysis (LTEA) Assay for DNA damage-inducible transcript 3 (DDIT3) using HepaRG (AID 2283488)
Summary of the method: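 Cells are human HepaRG liver cells treated for 48 h with eight half-log concentrations up to 100 uM in 0.5% DMSO. Transcript levels come from qRT-PCR normalized to three housekeeping genes, with activity fitted in both directions relative to vehicle.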

[13] = read-out: Pro-epidermal growth factor (Homo sapiens) (UniProt P01133); assay: LTEA_HepaRG_EGF: Life Technologies and Expression Analysis (LTEA) Assay for Epidermal growth factor (EGF) using HepaRG (AID 2283489)
Summary of the method: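 Differentiated human HepaRG cells, plated 48 h then switched to serum-free induction medium, were exposed for 48 h to test chemicals (8-point half-log series, top 100 uM, 0.5% DMSO). EGF mRNA was quantified by qRT-PCR, normalized to ACTB, GAPDH, POLR2A.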

[14] = read-out: Apoptosis regulator Bcl-2 (Homo sapiens) (UniProt P10415); assay: LTEA_HepaRG_BCL2: Life Technologies and Expression Analysis (LTEA) Assay for Bcl-2 gene using HepaRG (AID 2283475)
Summary of the method: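 Plated human HepaRG cells are exposed to test chemicals for 48 h across eight concentrations from 100 uM downward in half-log steps (0.5% DMSO). BCL2 expression is then measured by qRT-PCR with housekeeping normalisation and fitted bidirectionally against vehicle.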

CYP2C8 (gene 1558) = assay: LTEA_HepaRG_CYP2C8: Life Technologies and Expression Analysis (LTEA) Assay for CYP2C8 using HepaRG (AID 2283483)
Summary of the method: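 This is a transcriptional endpoint in HepaRG cultures: 48 h exposure, highest concentration 100 uM. CYP2C8 mRNA is quantified by TaqMan qRT-PCR.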

Measured: AC50

Sequence of Cytochrome P450 2C19 (Homo sapiens) (P33261 whole entry, looked up): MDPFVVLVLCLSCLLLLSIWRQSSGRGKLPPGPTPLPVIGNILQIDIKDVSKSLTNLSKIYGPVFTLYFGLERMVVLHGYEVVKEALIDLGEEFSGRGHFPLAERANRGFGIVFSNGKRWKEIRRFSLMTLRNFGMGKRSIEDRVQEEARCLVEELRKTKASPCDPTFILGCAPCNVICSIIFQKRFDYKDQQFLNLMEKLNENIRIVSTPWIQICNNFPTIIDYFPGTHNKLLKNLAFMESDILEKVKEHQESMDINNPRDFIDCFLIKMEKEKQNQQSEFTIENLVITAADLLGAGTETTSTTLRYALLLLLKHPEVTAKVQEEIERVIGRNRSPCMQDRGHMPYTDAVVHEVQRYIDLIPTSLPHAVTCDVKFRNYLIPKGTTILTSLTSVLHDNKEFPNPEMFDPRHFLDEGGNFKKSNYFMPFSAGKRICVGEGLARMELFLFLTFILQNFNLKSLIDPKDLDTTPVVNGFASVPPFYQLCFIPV
Sequence of Apoptosis regulator Bcl-2 (Homo sapiens) (P10415 whole entry, looked up): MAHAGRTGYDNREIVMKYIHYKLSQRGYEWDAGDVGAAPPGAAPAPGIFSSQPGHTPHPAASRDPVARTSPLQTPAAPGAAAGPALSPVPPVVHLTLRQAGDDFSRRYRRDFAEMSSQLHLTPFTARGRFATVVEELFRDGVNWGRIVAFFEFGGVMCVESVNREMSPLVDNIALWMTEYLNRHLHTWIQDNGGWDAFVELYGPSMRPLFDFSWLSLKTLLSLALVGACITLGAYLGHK
Sequence of Cytochrome P450 3A4 (Homo sapiens) (P08684 whole entry, looked up): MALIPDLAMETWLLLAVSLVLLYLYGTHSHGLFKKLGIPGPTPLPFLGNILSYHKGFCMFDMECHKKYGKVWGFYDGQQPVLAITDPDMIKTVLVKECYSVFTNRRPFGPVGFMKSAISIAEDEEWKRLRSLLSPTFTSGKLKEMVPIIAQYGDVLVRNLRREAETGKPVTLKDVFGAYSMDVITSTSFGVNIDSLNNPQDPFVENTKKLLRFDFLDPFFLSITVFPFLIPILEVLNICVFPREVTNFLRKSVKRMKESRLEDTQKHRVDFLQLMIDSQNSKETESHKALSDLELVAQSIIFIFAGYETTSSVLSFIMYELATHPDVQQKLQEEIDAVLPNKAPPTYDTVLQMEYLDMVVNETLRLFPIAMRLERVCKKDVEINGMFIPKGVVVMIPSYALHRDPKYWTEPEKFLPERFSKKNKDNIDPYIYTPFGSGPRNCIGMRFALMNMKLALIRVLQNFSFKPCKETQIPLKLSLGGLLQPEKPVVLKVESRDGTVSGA

N#CN=C1SCCN1Cc1ccc(Cl)nc1
inactive: [1] | [2] | [3] | BCL2L11 (gene 10018) | [4] | [5] | Caspase-3 (Homo sapiens) | [6] | [7] | [8] | CYP2C9 (gene 1559) | CYP2E1 (gene 1571) | CYP4A11 (gene 1579) | [12] | [13]
active: [9] 28.6 µM | [10] 34.1 µM | [11] 30.6 µM

Clc1nc(Cl)nc(Nc2ccccc2Cl)n1
inactive: [1] | [2] | [3] | BCL2L11 (gene 10018) | [4] | [5] | Caspase-3 (Homo sapiens) | [6] | [8] | CYP2C9 (gene 1559) | CYP4A11 (gene 1579) | [12] | [13]
active: [7] 20.1 µM | [9] 34.8 µM | [10] 10.3 µM | CYP2E1 (gene 1571) 16.7 µM | [11] 18.5 µM

CCCCOCN(C(=O)CCl)c1c(CC)cccc1CC
active: [9] 40 µM | [10] 50 µM | CYP4A11 (gene 1579) 50 µM | [11] 27.7 µM
inactive: [1] | [2] | [3] | BCL2L11 (gene 10018) | [4] | [14] | [5] | Caspase-3 (Homo sapiens) | [6] | [7] | [8] | CYP2C8 (gene 1558) | CYP2C9 (gene 1559) | CYP2E1 (gene 1571) | [12] | [13]

Cn1c(-c2ccccc2)cc(-c2ccccc2)[n+]1C
active: [2] 82.1 µM | [3] 39.5 µM | [4] 63.8 µM | [14] 13.3 µM | [5] 80 µM | Caspase-3 (Homo sapiens) 50 µM | [7] 13.2 µM | [8] 89.2 µM | [9] 11.3 µM | [10] 50 µM | CYP2C8 (gene 1558) 13.5 µM | CYP2C9 (gene 1559) 19.5 µM | CYP2E1 (gene 1571) 24.5 µM | CYP4A11 (gene 1579) 20.3 µM | [11] 50 µM | [12] 13.5 µM | [13] 81.3 µM
inactive: [1] | BCL2L11 (gene 10018) | [6]

CC1(C)C(C=C(Cl)Cl)C1C(=O)OC(C#N)c1cccc(Oc2ccccc2)c1 (stereo not given)
inactive: [1] | [2] | [3] | BCL2L11 (gene 10018) | [4] | [5] | Caspase-3 (Homo sapiens) | [6] | [8] | CYP2C9 (gene 1559) | CYP4A11 (gene 1579) | [12] | [13]
active: [7] 21.9 µM | [9] 9.35 µM | [10] 23.7 µM | CYP2E1 (gene 1571) 50.2 µM

Cc1c(COC(=O)[C@@H]2[C@H](/C=C(\Cl)C(F)(F)F)C2(C)C)cccc1-c1ccccc1
inactive: [1] | [2] | BCL2L11 (gene 10018) | [4] | [5] | Caspase-3 (Homo sapiens) | [6] | [8] | CYP2C8 (gene 1558) | CYP2C9 (gene 1559) | CYP4A11 (gene 1579) | [13]
active: [3] 50 µM | [7] 76.3 µM | [10] 17.9 µM | CYP2E1 (gene 1571) 48.2 µM | [11] 11.3 µM | [12] 81.2 µM

Nc1c(Cl)c(F)nc(OCC(=O)O)c1Cl
inactive: [1] | [2] | [3] | BCL2L11 (gene 10018) | [14] | [5] | Caspase-3 (Homo sapiens) | [6] | [7] | [8] | [9] | [10] | CYP2C8 (gene 1558) | CYP2C9 (gene 1559) | CYP2E1 (gene 1571) | CYP4A11 (gene 1579) | [11] | [12] | [13]
